Data: article PMC4336329 (PLoS ONE, 2015)
In all, about 310,000 compounds went through this assay and about 14,000 (4.5%) showed an effect of 50% or more. Effects have a minus sign here. Only a selection was taken, and strong results are over-represented in it overall.

Each compound was assayed against human ether-à-go-go-related gene (hERG) potassium channel (human, UniProt Q12809) (assay: primary screen, population patch clamp on CHO cells stably expressing hERG; higher = less effect of the substance).
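Note: peak tail current of the secondary pulse compared with the same well before compound.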

human ether-à-go-go-related gene (hERG) potassium channel, sequence (Q12809 whole entry, looked up): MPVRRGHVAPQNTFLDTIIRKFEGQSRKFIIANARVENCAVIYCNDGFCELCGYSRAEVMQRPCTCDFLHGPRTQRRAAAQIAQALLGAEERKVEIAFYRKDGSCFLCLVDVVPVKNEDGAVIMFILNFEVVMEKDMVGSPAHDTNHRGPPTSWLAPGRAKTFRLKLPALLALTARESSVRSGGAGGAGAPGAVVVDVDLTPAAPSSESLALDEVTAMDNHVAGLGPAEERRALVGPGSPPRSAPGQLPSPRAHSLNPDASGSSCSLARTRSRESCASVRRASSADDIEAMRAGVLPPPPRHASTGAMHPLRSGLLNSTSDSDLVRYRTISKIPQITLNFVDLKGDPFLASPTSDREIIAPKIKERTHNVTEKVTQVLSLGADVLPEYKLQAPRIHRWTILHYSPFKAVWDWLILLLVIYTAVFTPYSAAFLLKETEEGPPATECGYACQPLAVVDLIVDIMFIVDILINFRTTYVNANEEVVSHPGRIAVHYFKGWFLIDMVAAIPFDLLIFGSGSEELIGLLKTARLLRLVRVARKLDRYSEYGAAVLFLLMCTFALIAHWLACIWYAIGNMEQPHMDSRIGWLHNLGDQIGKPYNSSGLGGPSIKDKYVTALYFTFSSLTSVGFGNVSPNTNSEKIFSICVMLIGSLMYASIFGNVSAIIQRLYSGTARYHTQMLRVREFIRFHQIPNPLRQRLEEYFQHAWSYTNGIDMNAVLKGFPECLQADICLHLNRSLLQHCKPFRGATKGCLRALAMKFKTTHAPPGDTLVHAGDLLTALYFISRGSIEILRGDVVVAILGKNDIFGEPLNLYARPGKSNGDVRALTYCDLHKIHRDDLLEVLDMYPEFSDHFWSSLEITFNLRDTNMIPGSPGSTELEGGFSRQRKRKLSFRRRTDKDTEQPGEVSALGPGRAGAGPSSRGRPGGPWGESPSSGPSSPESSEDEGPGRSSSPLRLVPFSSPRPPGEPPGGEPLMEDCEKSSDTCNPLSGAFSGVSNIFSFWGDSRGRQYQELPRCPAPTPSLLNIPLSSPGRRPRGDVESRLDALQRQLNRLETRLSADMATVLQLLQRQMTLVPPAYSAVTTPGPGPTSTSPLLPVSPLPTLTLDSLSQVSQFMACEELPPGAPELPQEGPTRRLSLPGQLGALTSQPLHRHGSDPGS

Row | Structure (SMILES) | hERG current change (%, negative = inhibition) at 10uM
1 | CCOc1ccc(CNS(=O)(=O)c2c(C)nc3sccn3c2=O)cc1OC | -66.1%
2 | Cc1ccc(NC(=O)CC2SC(=NC3CCCCC3)NC2=O)cc1 (stereo not drawn) | -9.82%
3 | Cc1ccc(NC(=S)N2CCN(C(=O)C3CCCO3)CC2)cc1 (stereo not drawn) | 17.8%
4 | CCOC(=O)C1(Cc2cccc(OC)c2)CCN(CC(O)CO)CC1 (stereo not drawn) | -4.39%
5 | Cc1cccc(NC(=O)c2c(C)nc3ccccn23)c1 | -0.935%
6 | CCCc1cc(=O)oc2c3c(cc(OCC(=O)NCc4ccncc4)c12)OC(C)(C)CC3 | -65%
7 | O=C(CO/N=C/c1ccc(OC(F)F)cc1)NC1CCCCC1 | -8.59%
8 | CCOC(=O)C1(Cc2ccc(O)cc2)NC(c2ccccc2F)C2C(=O)N(C)C(=O)C21 (stereo not drawn) | -2.04%
9 | CCN(CC)C(=S)Sc1c(-c2ccccc2)c2cc(Cl)ccc2[nH]c1=O | 5.42%
10 | Cc1ccc(C(=O)N/C(=C\c2ccco2)C(=O)NCc2cccnc2)cc1 | -65.2%
11 | c1ccc(C2(c3ccccc3)OCC(Cn3cncn3)O2)cc1 (stereo not drawn) | -0.819%
12 | O=C(O)C1=C[C@@H](C2CC2)C[C@@H](OCc2ccc(CO)cc2)O1 | 21.4%
13 | COc1cc(CNn2cn[nH]c2=S)cc(Br)c1OCc1ccccc1F | 6.75%
14 | COc1ccc(NC(=S)NCCc2ccc(F)cc2)c(OC)c1 | -19.4%
15 | CCN(CC)C(=O)c1ccc(C)c(Br)c1 | -0.776%
16 | Cc1c(Cl)cccc1NC(=O)C1CCCN(S(C)(=O)=O)C1 (stereo not drawn) | 22%
17 | O=C(NCc1cccnc1)/C(=C/c1ccc(-c2cccc(Cl)c2)o1)S(=O)(=O)c1ccccc1 | -26.2%
18 | O=C(NC1CCCc2c1cnn2-c1cc(F)cc(F)c1)c1cc[n+]([O-])cc1 (stereo not drawn) | -37.1%
19 | O=S(=O)(CCN1CCOCC1)c1ccccc1 | 8.81%
20 | CCOC(=O)c1c(CN(C)C)n(C)c2ccc(OC(C)=O)cc12.Cl | -41.3%
21 | O=C(COc1ccc(S(=O)(=O)NC2CCCCC2)cc1)NC1CCCCC1 | -54.1%
22 | CCOc1ccc(NC(=O)C(=O)NCCN2CCN(S(=O)(=O)c3ccccc3)CC2)cc1 | -8.75%

Row | Structure (SMILES) | hERG current change (%, negative = inhibition) at 10uM
23 | CCn1c(SCC(=O)N2CCN(c3ccc(F)cc3)CC2)nc2ccccc2c1=O | -45.2%
24 | Cc1cc(C)n(-c2nc(C)nc(NCc3ccccc3)n2)n1 | -86.9%
25 | Cn1c(COc2ccccc2O)[n+](C)c2ccccc21.[Br-] | 15.8%
26 | CN(Cc1cccs1)C(=O)c1ccc(S(=O)(=O)N2CCCCC2)cc1 | -18.8%
27 | O=[N+]([O-])c1ccc(-c2cnc(NO)nc2)cc1 | -28%
28 | CN(C)c1ccc(C=NCCC2(c3ccccc3)CCOC(C)(C)C2)cc1 (stereo not drawn) | 15.3%
29 | O=C(Cc1ccc(-c2ccccc2)cc1)Nc1ccccc1 | 19.1%
30 | CCCCCn1c(=N)n(CC(O)COc2ccccc2OC)c2ccccc21 (stereo not drawn) | -75.9%
31 | Cc1cccc(NC(=O)CSCC(=O)Nc2cc(Cl)ccc2N2CCOCC2)c1 | -31%
32 | CCCCN(C)C(=S)Nc1ccc(Oc2ccccc2)cc1 | -2.38%
33 | O=C(CN1CCOCC1)NCC(=O)Nc1ccc(Br)cc1C(=O)c1ccccc1 | -37.1%
34 | O=C(N/N=C/c1cccnc1)c1ccc([N+](=O)[O-])cc1 | -7.74%
35 | CCOC(=O)CNC(=O)CSc1nc2cccnc2n1Cc1ccccc1 | -53.9%
36 | O=C1OCCN1CCNCc1cn(-c2ccc(F)cc2)nc1-c1ccccc1Cl | -45.2%
37 | O=C(NN1CCOCC1)c1cc(-c2ccccc2)nc2ccccc12 | -8.03%
38 | O=C(NCc1ccccc1)C1=C[C@H](c2coc3ccccc3c2=O)C[C@H](OCc2ccc(CO)cc2)O1 | -38.1%
39 | CCCc1nn2c(=O)cc(CSCC(=O)Nc3ccc(F)cc3)nc2s1 | -1.51%
40 | COc1cc(C2=NOC(C(=O)Nc3ccc4c(c3)OCO4)C2)cc(OC)c1OC (stereo not drawn) | 16.6%
41 | COc1cc(C(=O)N/N=C/c2cc([N+](=O)[O-])cs2)cc(OC)c1OC | -8.26%
42 | Cc1ccc(-n2cc(CNCCN3CCOC3=O)c(-c3ccc(F)cc3)n2)cc1 | -63.2%
43 | CC1(C)CC(=O)C2=C(C1)N(c1ccccc1C#N)C(N)=C(C#N)C2c1cccs1 (stereo not drawn) | -13%
44 | CCCCN(C(=O)c1ccc(-c2ccc(Cl)cc2)o1)c1c(N)n(CCC)c(=O)[nH]c1=O | 0.856%

Row | Structure (SMILES) | hERG current change (%, negative = inhibition) at 10uM
45 | COc1ccc(CNC(=O)c2cc(S(=O)(=O)N3CCCC3)cn2C)cc1 | 13.2%
46 | O=[N+]([O-])c1cc(Cl)ccc1Nc1ccccc1 | 9.85%
47 | COc1cc(OC)c(CN2CCC(CO)(CCOc3ccccc3)CC2)c(OC)c1 | -86.4%
48 | CC1CCN(c2ccc(C(=O)O)cc2)CC1 | 2.86%
49 | CCOc1ccc(CSC(=N)N)cc1Cl.Cl | -15.2%
50 | Cc1ccc(CN2C(=O)CCC2C(=O)NCCc2ccccc2)cc1 (stereo not drawn) | 7.99%
51 | CCOC(=O)c1ccc(Nc2nc(C)cc(C)n2)cc1 | 16.7%
52 | Cc1cc(C)cc(OCC(=O)Nc2ccc(CN3CCCCC3)cc2)c1 | -43.7%
53 | CC(=O)c1cc(F)c(N2CCN(C(=O)COc3ccc(F)cc3)CC2)cc1C | -76.3%
54 | COc1ccc(CN2CCN(C(=O)c3cccs3)CC2)c(OC)c1OC | -6.53%
55 | CN(Cc1cnn(C)c1)Cc1nc(-c2ccc(Cl)cc2)no1 | -4.26%
56 | O=C(c1cccc(Br)c1)N1CCN(c2cnn(-c3ccccc3)c(=O)c2Cl)CC1 | -47.4%
57 | CCc1ccc(OCC(O)CN2CCN(c3ccccc3)CC2)cc1.Cl (stereo not drawn) | -60.3%
58 | O=C(O)c1ccccc1C1Nc2ccccc2C(=O)N1CCCN1CCOCC1 (stereo not drawn) | 18.4%
59 | Cc1nc2oc3c(NCC4CCCO4)ncnc3c2c2c1COC(C)(C)C2 (stereo not drawn) | -16.6%
60 | Cc1ccc(CSC2=NCCN2C(=O)c2ccc([N+](=O)[O-])cc2)cc1 | -42.9%
61 | O=C(CN1CCN(C(c2ccccc2)c2ccccc2)CC1)N1N=CCC1c1ccccc1 (stereo not drawn) | -50.1%
62 | C/C=C(\C)C(=O)NCCN1C2=NC[C@H](Cc3ccccc3)N2C[C@H]1Cc1ccc(O)cc1 | 1.99%
63 | O=C(Nc1ccnn1C1CCN(C(=O)c2ccc(Cl)cc2)CC1)C1CC1 | -24.2%
64 | CCC(CC)c1nnc(NC(=O)CCc2ccc(OC)cc2)s1 | 13.1%
65 | CCCN1CCC(=O)N([C@H](CSc2ccccc2)c2ccccc2)CC1 | -77.2%
66 | COc1ccc(C2CC(=O)c3cnn(-c4nc(C)cc(C)n4)c3C2)cc1OC (stereo not drawn) | -4.84%

Row | Structure (SMILES) | hERG current change (%, negative = inhibition) at 10uM
67 | CC(C)CC(C(=O)N1CCOCC1)N1Cc2ccccc2C1=O (stereo not drawn) | 29.3%
68 | O=C(NCC(c1cccnc1)N1CCN(c2ccc(F)cc2)CC1)c1ccc(F)cc1 (stereo not drawn) | -47.6%
69 | COc1ccc(/C=C(\NC(=O)c2ccccc2)C(=O)N2CCN(C)CC2)cc1OC | 20%
70 | c1ccc(CN2CCN(Cc3ccc4ccccc4c3)CC2)cc1 | 5.24%
71 | Nc1ccc(C(=O)N2CCN(S(=O)(=O)c3ccc(Cl)cc3)CC2)cc1[N+](=O)[O-] | -46.1%
72 | Cc1ccc2cc3cc(C(=O)NCCCN4CC(C)CC(C)C4)oc3nc2c1 (stereo not drawn) | -62.9%
73 | COc1ccc(-c2nc3nc(C)cc(=O)n3[nH]2)cc1 | 17.9%
74 | COc1ccc(-c2noc(CCC(=O)NCCc3cccc(C)c3)n2)cc1 | -0.562%
75 | CCN1CC(CN(C)Cc2cn(-c3ccc(C)cc3)nc2-c2cccc(C)c2)CC1=O (stereo not drawn) | -60.5%
76 | CCN(CC)S(=O)(=O)c1ccc2oc(Nc3ccc(OC)cc3OC)nc2c1 | 9.24%
77 | COc1cc(NC(=O)c2cccc3c2C(=O)N(Cc2cccnc2)C3)cc(OC)c1OC | -79.2%
78 | O=C(NCC(=O)N(c1ccc(F)cc1)C(C(=O)NC1CCCC1)c1cccnc1)c1cccs1 (stereo not drawn) | 7.21%
79 | Nc1cc(C(=O)O)c(Oc2ccc(Cl)cc2Cl)cc1C(=O)O | 7.83%
80 | COc1ccc(N2C(=O)c3ccccc3NC2c2ccc(OC)c(CSc3ccccn3)c2)cc1 (stereo not drawn) | 2.62%
81 | O=C(c1ccc2c(=O)n3c(nc2c1)CCC3)N1CCN(S(=O)(=O)c2cccc(F)c2)CC1 | -4.8%
82 | COc1cccc(Nc2c([N+](=O)[O-])cncc2[N+](=O)[O-])c1 | -2.64%
83 | O=C(C1CCN(C2CCN(Cc3ccsc3)CC2)CC1)N1CCOCC1 | -3.8%
84 | O=C(COc1cc2oc(=O)c3c(c2cc1Cl)CCC3)Nc1cccnc1 | 6.03%
85 | Cc1csc(NC(=O)CSc2nnc(-c3ccco3)n2C)n1 | -31.6%
86 | Cc1ccc(OCC(=O)N2CCC(C)CC2)c([N+](=O)[O-])n1 | -7.74%
87 | COc1ccc(CN2CCNC(=O)C2CC(=O)NCCN2CCCCC2=O)c(F)c1 (stereo not drawn) | 19.1%
